Experiments:
Conditions in all cases: Compound Concentration (nM):1000
TBK1 = tested on: TBK1
TEC = tested on: TEC
TESK1 = tested on: TESK1
TGFBR1 = tested on: TGFBR1
TGFBR2 = tested on: TGFBR2
TIE1 = tested on: TIE1
TIE2 = tested on: T1, TIE2
T1 construct: gene TEK

TLK1 = tested on: TLK1
TLK2 = tested on: TLK2
TNIK = tested on: TNIK
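Further: KINOMEscan scanMAX binding as percent activity remaining versus control; lower means stronger binding.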

Row | Compound | Percent Control (TBK1) [%] | Percent Control (TEC) [%] | Percent Control (TESK1) [%] | Percent Control (TGFBR1) [%] | Percent Control (TGFBR2) [%] | Percent Control (TIE1) [%] | Percent Control (TIE2) [%] | Percent Control (TLK1) [%] | Percent Control (TLK2) [%] | Percent Control (TNIK) [%]
1 | CCS(=O)(=O)c1ccc(OC)c(Nc2ncc(-c3cccc(OC)c3)o2)c1 [GW580509X] | 100 | 100 | 100 | 81 | 46 | 49 | 100 | 100 | 99 | 75
2 | CN1CCN(C(=O)c2ccc(NC(=O)Nc3ccc(N(C)c4ccnc(Nc5ccc(CS(C)(=O)=O)cc5)n4)cc3)cc2)CC1.Cl [GW830263A] | 55 | 100 | 100 | 88 | 26 | 8.3 | 41 | 86 | 100 | 23
3 | COc1cc(C)c(N(C)C(=O)CN(C)C)cc1Nc1nc(Nc2cccc(F)c2C(N)=O)c2cc[nH]c2n1 [GSK2219385] | 69 | 100 | 92 | 100 | 100 | 82 | 100 | 85 | 100 | 98
4 | COc1cc(N2CCN(C(C)C)CC2)ccc1Nc1nc(Nc2ccc(F)cc2C(=O)NC[C@@H](O)CO)c2cc[nH]c2n1 [GSK1392956A] | 100 | 100 | 92 | 100 | 100 | 100 | 100 | 83 | 92 | 72
5 | C/C(Nc1ccc(S(N)(=O)=O)cc1)=C1/C(=O)Nc2ccccc21 [GW335962X] | 75 | 100 | 100 | 88 | 100 | 100 | 100 | 94 | 65 | 18
6 | COc1ccc2cc(-c3c(-c4ccncc4)nc(-c4ccc(S(C)(=O)=O)cc4C)n3C)ccc2c1 [SB-633825] | 65 | 66 | 91 | 9.7 | 86 | 3.8 | 2.4 | 94 | 100 | 54
7 | C[C@@H](Oc1cc(-n2cnc3ccc(OC4CCN(C)CC4)cc32)sc1C(N)=O)c1ccccc1Cl [GSK579289A] | 67 | 99 | 72 | 100 | 100 | 52 | 69 | 81 | 77 | 75
8 | NS(=O)(=O)c1ccc(N/N=C2\C(=O)Nc3ccc(C(=O)NCCc4c[nH]cn4)cc32)cc1 [GW300660X] | 72 | 100 | 100 | 100 | 100 | 100 | 100 | 100 | 100 | 100
9 | COc1cc2ncn(-c3cc(O[C@H](C)c4ccccc4Cl)c(C(N)=O)s3)c2cc1OC [GSK237701A] | 80 | 100 | 100 | 72 | 100 | 13 | 97 | 96 | 98 | 99
10 | Cl.O=C(Nc1ccc(Oc2ccc3[nH]c(NC(=O)c4ccccc4)nc3c2)cc1)Nc1cc(C(F)(F)F)ccc1F [GW709042A] | 88 | 100 | 96 | 100 | 100 | 2.3 | 7.5 | 100 | 86 | 100
11 | COc1ccc(COc2ccc(Cc3cnc(N)nc3N)cc2OC)cc1 [GW632580X] | 99 | 100 | 99 | 100 | 100 | 100 | 100 | 92 | 100 | 100
12 | O=C(Nc1n[nH]c2nc(-c3ccc(O)cc3)c(Br)cc12)C1CC1 [SB-725317] | 86 | 100 | 100 | 100 | 100 | 100 | 100 | 100 | 100 | 72
13 | NS(=O)(=O)c1ccc(Nc2ncc(-c3ccccc3)o2)cc1 [GW572399X] | 100 | 99 | 100 | 100 | 100 | 100 | 100 | 63 | 47 | 52
14 | Cl.O=C(Nc1ccc(Oc2ccc3[nH]c(NC(=O)c4ccco4)nc3c2)cc1)Nc1cc(C(F)(F)F)ccc1F [GW683134A] | 100 | 100 | 71 | 91 | 89 | 1.1 | 1.9 | 100 | 77 | 100
15 | Cl.O=S1CCN(Cc2ccc(-c3ccc4ncnc(Nc5ccc(OCc6ccccc6)c(F)c5)c4c3)o2)CC1 [GW576924A] | 100 | 100 | 100 | 100 | 100 | 100 | 100 | 100 | 100 | 100
16 | COc1ccccc1-c1cc(/C=C2\C(=O)Nc3ncc(Br)cc32)cc(Br)c1O [GW442130X] | 100 | 100 | 100 | 100 | 87 | 100 | 95 | 100 | 100 | 71
17 | NS(=O)(=O)c1ccc(N/N=C2\C(=O)Nc3ccc(Cl)cc32)cc1 [GW280670X] | 100 | 100 | 100 | 100 | 100 | 100 | 100 | 100 | 100 | 47
18 | O=C1Nc2ccc(C(=O)c3ccco3)cc2C1=Cc1cc(Cl)c(O)c(Cl)c1 [GW406108X] | 40 | 100 | 100 | 99 | 58 | 100 | 100 | 94 | 97 | 24
19 | CC1=C(C(=O)Nc2ccc3[nH]ncc3c2)C(c2ccc3ccccc3c2)CC(=O)N1 (stereo not shown) [GSK270822A] | 81 | 90 | 99 | 85 | 100 | 80 | 96 | 89 | 100 | 85
20 | Cc1cc(O)cc(C)c1/C=C/c1cncc(C(N)=O)c1 [GW435821X] | 100 | 100 | 100 | 84 | 81 | 100 | 100 | 100 | 100 | 100

Row | Compound | Percent Control (TBK1) [%] | Percent Control (TEC) [%] | Percent Control (TESK1) [%] | Percent Control (TGFBR1) [%] | Percent Control (TGFBR2) [%] | Percent Control (TIE1) [%] | Percent Control (TIE2) [%] | Percent Control (TLK1) [%] | Percent Control (TLK2) [%] | Percent Control (TNIK) [%]
21 | CC(C)COC(=O)c1ccc2c(c1)/C(=C/Nc1ccc(S(N)(=O)=O)cc1)C(=O)N2 [GW416981X] | 17 | 100 | 100 | 100 | 42 | 100 | 100 | 100 | 95 | 58
22 | Cl.O=C(O[C@H]1CN[C@H](C#Cc2cc3ncnc(Nc4ccc5c(cnn5Cc5ccccc5)c4)c3s2)C1)N1CCOCC1 [GSK200398A] | 100 | 100 | 96 | 97 | 100 | 100 | 100 | 80 | 72 | 96
23 | COc1cccc(-n2ncc3c(N/N=C/c4ccncc4)ncnc32)c1 [GW784752X] | 100 | 100 | 85 | 36 | 100 | 100 | 100 | 89 | 93 | 97
24 | NS(=O)(=O)c1ccc(N/N=C2\C(=O)Nc3ccc(-c4cnco4)cc32)cc1 [GW276655] | 63 | 100 | 77 | 100 | 100 | 73 | 100 | 96 | 66 | 26
25 | CN(C)c1cc2c(Nc3ccc4c(cnn4Cc4ccccc4)c3)ncnc2cn1 [GW282974X] | 55 | 84 | 87 | 100 | 100 | 100 | 100 | 78 | 80 | 100
26 | CCn1c(-c2nonc2N)nc2c(C#CC(C)(C)O)nc(OCCNC)cc21.Cl [GSK949675] | 95 | 100 | 100 | 100 | 100 | 100 | 96 | 100 | 100 | 100
27 | COc1cc(C=NNc2ncnc3c2cnn3-c2ccccc2)ccc1O [GW513184X] | 95 | 90 | 100 | 79 | 100 | 74 | 65 | 100 | 100 | 84
28 | COC(=O)Nc1nc2ccc(Oc3ccc(NC(=O)Nc4cc(C(F)(F)F)ccc4F)cc3)cc2s1.Cl [GW693917A] | 69 | 78 | 77 | 100 | 92 | 3.1 | 0.6 | 87 | 100 | 74
29 | Nc1ncnc2occ(-c3ccc(NC(=O)Nc4cc(C(F)(F)F)ccc4F)cc3)c12 [GW770249X] | 100 | 100 | 100 | 100 | 100 | 2.6 | 3.8 | 100 | 100 | 59
30 | CCS(=O)(=O)c1ccc(OC)c(Nc2ncc(-c3cccc(F)c3)o2)c1 [GW621970X] | 100 | 100 | 89 | 100 | 52 | 69 | 100 | 100 | 86 | 82
31 | COc1ccc2[nH]c3c4[nH]c5ccc(OC)cc5c4c4c(c3c2c1)C(=O)NC4=O [GW296115X] | 59 | 88 | 90 | 100 | 100 | 100 | 100 | 100 | 95 | 3
32 | COc1cc2ncnc(Nc3ccc4c(cnn4Cc4ccccc4)c3)c2cc1OC.Cl [GW282449A] | 100 | 83 | 100 | 100 | 100 | 100 | 100 | 100 | 100 | 100
33 | COc1cc(/C=N/Nc2ncnc3[nH]ncc23)ccc1O [GW578748X] | 50 | 100 | 94 | 100 | 87 | 100 | 100 | 86 | 76 | 94
34 | NS(=O)(=O)c1ccc(N/N=C2\C(=O)Nc3ccc(C(=O)NCc4ccncc4)cc32)cc1 [GW300657X] | 33 | 100 | 100 | 100 | 100 | 85 | 100 | 71 | 75 | 82
35 | CN(C)CCNC(=O)Nc1ccc(N(C)c2ccnc(Nc3ccc(CS(C)(=O)=O)cc3)n2)cc1.Cl [GW830900A] | 98 | 82 | 100 | 100 | 75 | 72 | 100 | 89 | 100 | 49
36 | CC1=C(C(=O)Nc2ccc3[nH]ncc3c2)C(c2ccc(Cl)c(Cl)c2)CC(=O)N1 (stereo not shown) [GSK299115A] | 92 | 92 | 100 | 100 | 100 | 90 | 100 | 84 | 90 | 100
37 | CCc1ccc(Oc2nccc(-c3c(-c4ccc(F)cc4)ncn3C3CCNCC3)n2)cc1 [SB-242719] | 65 | 100 | 99 | 96 | 100 | 100 | 100 | 91 | 100 | 66
38 | COc1cccc(-c2c[nH]c3c(N/N=C/c4ccncc4)ncnc23)c1 [GW814408X] | 71 | 90 | 97 | 55 | 100 | 96 | 100 | 84 | 100 | 51
39 | Cl.c1ccc(Cc2nc3ccc(Nc4ncnc5ccccc45)cc3[nH]2)cc1 [GR269666A] | 100 | 100 | 100 | 100 | 100 | 100 | 100 | 100 | 100 | 100
40 | COc1ccc2c(-c3ccnc(Nc4cccc(OC(F)(F)F)c4)n3)cnn2n1 [GW810372X] | 80 | 100 | 70 | 100 | 52 | 100 | 100 | 100 | 84 | 100
